The values that follow come from PubChem BioAssay (NCATS).

The source made the active and inactive calls. The rule behind the calls is not given here.
Potency is the fitted concentration of half-maximal effect.

The assay has as its system HIV-1 nucleocapsid protein NCp7 (binding to TG oligonucleotide). The experiment in a line: HIV Nucleocapsid (AID 346).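 Note: potency is for inhibitors that block NC binding and lower polarization.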 The note with it: HIV-1 NC / fluorescein-TGTGTGTG probe, fluorescence polarization. Put shortly: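 HIV-1 NC (100 nM) binding to fluorescein-labelled ssDNA TG4xF (10 nM) in Hepes pH 7.5, 250mM NaCl, 1uM ZnCl2, TCEP and 2-mercaptoethanol; compounds pin-transferred, 1 hr room temperature, fluorescence polarization read on CCD imager.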
For `COc1cccc(-c2nc(N(C)C)c3ccccc3n2)c1`, the Potency was > 20 µM (inactive).
Consider `O=C(c1cccc(F)c1)N1CCC2(CC1)CN(C(c1ccccc1)c1ccccc1)C2`, for which the Potency was > 20 µM (inactive).
`Cc1cnc(CNc2nc(-c3cccc(NS(C)(=O)=O)c3)nc3ccccc23)cn1`: the Potency is > 20 µM (inactive).
The result for `COC(=O)N1CCC2(CC1)CCN(c1ccncc1)CC2` reads > 20 µM (inactive); that for `COc1cccc(-c2ccc3ncnc(Nc4ccccc4)c3c2)c1`, > 20 µM (inactive); that for `Cc1ccccc1-c1ccc2ncnc(NCc3cccs3)c2c1`, > 20 µM (inactive).
In the case of `O=C(c1cccc(F)c1)N1CCC2(CCN(Cc3ccccc3)CC2)CC1`, the Potency was > 20 µM (inactive).
The same measure for `Cc1nc2cnc(N3CCN(C)CC3)nc2n(C)c1=O`: > 20 µM (inactive).
`O=c1cnc2cncnc2n1Cc1ccccc1Cl`: the Potency is > 20 µM (inactive).
The same measure for `CN(C)c1ncc2nc(-c3cccc(C#N)c3)c(=O)n(C[C@H]3CCCO3)c2n1`: > 20 µM (inactive).
The result for `COc1ccccc1CNc1ncncc1-c1ccoc1` reads > 20 µM (inactive); that for `Cn1c(=O)c(-c2cccs2)nc2cnc(Oc3ccccc3)nc21`, > 20 µM (inactive).
The same measure for `O=c1c(-c2ccc(Cl)cc2)nc2cnc(N3CCOCC3)nc2n1C[C@H]1CCCO1`: > 20 µM (inactive).
For the molecule `COc1ccccc1CNc1ccnc(-c2cccc(C#N)c2)n1`, the Potency is > 20 µM (inactive).
The result for `COc1cccc(Cn2c(=O)cnc3cnc(N(C)C)nc32)c1` reads > 20 µM (inactive); that for `COc1cccc(Cn2c(=O)c(C)nc3cnc(N4CCNCC4)nc32)c1`, > 4 µM (inactive); that for `Cc1noc(C)c1C(=O)N1CCC2(CC1)CN(Cc1cc(C(F)(F)F)cc(C(F)(F)F)c1)C2`, > 20 µM (inactive).
On to `O=C(c1cnccn1)N1CCC2(CCN(Cc3nccs3)CC2)CC1`, for which the Potency was > 20 µM (inactive).
For `COc1ccc(-n2c(=O)cnc3cnc(Oc4ccccc4)nc32)cc1`, the Potency is > 20 µM (inactive).
The same measure for `N#Cc1ccc(CN2CCC3(CC2)CCN(C(=O)c2csnn2)CC3)cc1`: > 20 µM (inactive); for `O=c1c(-c2cc(F)cc(F)c2)nc2cnc(N3CCNCC3)nc2n1CCc1ccccc1`: > 20 µM (inactive); for `COc1cccc(-c2cc(NCc3cnc(C)cn3)ncn2)c1`: > 20 µM (inactive).
Consider `COc1ccc2[nH]cc(CCNc3ncncc3-c3ccoc3)c2c1`, for which the Potency was > 20 µM (inactive).
The same measure for `COc1ccccc1CNc1nc(-c2ccccc2OC)nc2ccccc12`: > 20 µM (inactive); for `CN(C)C(=O)c1ccc(-c2nccc(NCc3cccnc3)n2)cc1`: > 20 µM (inactive).
